Here are results for 100 compounds from ChEMBL document CHEMBL4513216, “Probing the Open Global Health Chemical Diversity Library for Multistage-Active Starting Points for Next-Generation Antimalarials” (ACS Infect Dis, 2020).

About 8,600 (12%) of roughly 69,000 compounds showed an effect of 50% or more. The sample as a whole holds a higher share of strong results than the screen did.

The subject of the assay is Plasmodium berghei. Description: Screen against P. berghei liver stage (PbLuc), transformed with Luciferase, at 10uM. Type of assay: functional, HepG2. Particulars: tested at 10 uM.
For the compound `CN(Cc1nccn1C)C1CCCN(CCCc2ccccc2)C1` (stereo not given), the INHIBITION turned out to be 43.7%. As for `CC(C)(C)C(=O)NCCC(=O)N1CCC(Nc2cccnn2)CC1`, the INHIBITION was 41.5%. The value for `CC(C)CN(C)c1ccc(C(=O)N2CCCC2c2cnn(C)c2)cn1` (stereo not given) was 52.1%; that for `O=C(Nc1cccnc1)[C@@H]1C[C@H]2OCC[C@H]2N(Cc2ccsc2)C1` was -2.84%; that for `CN(Cc1ccccn1)C(C(=O)O)c1ccc2c(c1)OCO2` (stereo not given) was 40.3%. Regarding `Cn1cc(-c2nc(C(=O)N3CCCC3Cn3cccn3)cs2)cn1` (stereo not given), the INHIBITION turned out to be 40.2%.

Turning to `Cc1nc(NC(=O)C2(C)CN(C)CCO2)sc1C` (stereo not given), the INHIBITION is 4.3%. As for `Cc1ccc(NC2CCN(C(=O)COC3CCCC3)CC2)nn1`, the INHIBITION was determined as -28.4%. The value for `CN(Cc1cnn(C)c1)C(=O)NCc1cc(Br)cs1` was 34.95%; that for `O=C(c1cnccn1)N1CCC2(CCN(Cc3ccsc3)C2)CC1` was 23.3%. Regarding `Cc1cc(N2CCCC(c3[nH]ncc3Cc3ccccc3)C2)nc(N)n1` (stereo not given), the INHIBITION was 86.8%.

In the case of `C=Cc1ccc(C(=O)N2CCCC(Nc3ccc(OC)cc3)C2)cc1` (stereo not given), the INHIBITION amounted to 73.5%. The value for `O=C(c1ccnnc1)N1CCN2C[C@H](OCc3cccnc3)C[C@H]2C1` was 26.4%; that for `CS(=O)(=O)NCC(=O)NC1CCCN(c2ccccn2)C1` (stereo not given) was 7.605%. The value for `CCc1nc(NS(=O)(=O)c2cccc(F)c2C)no1` was 39.7%; that for `CC(C)C1SCC(=O)Nc2c1c(O)nn2C1CCCCC1` (stereo not given) was 74.4%.

For the compound `CS(=O)(=O)CCSc1cccc(C#N)c1`, the INHIBITION is listed as 7.84%. The value for `O=c1cc(C2CCNCC2)nc(CCCc2ccccc2)[nH]1` was 22.7%; that for `O=S(=O)(CCCN1CCc2c(ncn2C2CC2)C1)c1ccccc1` was -27.5%; that for `Cc1ccnc(OCC(=O)N2CCN(c3ncccn3)CC2)n1` was -17.8%. Turning to `Cc1cccc(CN2CCN(Cc3ccccc3)CC(O)C2)n1` (stereo not given), the INHIBITION came out at 16.8%. The value for `Cc1nn(-c2ccccc2)c(C)c1-c1ccnc(N2CCCNCC2)n1` was 85.8%; that for `CCc1nc(CN(C(C)=O)C2CCN(CCc3ccncc3)C2)no1` (stereo not given) was 66.7%; that for `Cc1ccc(-c2noc(CN3CCOC(Cn4cccn4)C3)n2)cc1` (stereo not given) was 48.6%.

For `Cc1ccc(SCC2CNc3nc4ccccc4c(=O)n32)c(C)c1` (stereo not given), the INHIBITION was found to be 49.9%.

For `O=C(CN1CCOC(Cn2cccn2)C1)NCCc1cccs1` (stereo not given), the INHIBITION is 6.49%. With `CCc1csc(C2CCCN(C(=O)c3ccnc(N(C)C)c3)C2)n1` (stereo not given), the INHIBITION is listed as 27.6%. The value for `CCC(C)N(Cc1cc(C)n[nH]1)Cc1ccccc1Cl` (stereo not given) was 79%; that for `O=C(Cc1c(F)cccc1Cl)Nc1cc(N2CCOCC2)ncn1` was 30.9%. The value for `O=C(NCc1ccco1)[C@@]12CCO[C@@H]1CCN(CCN1CCCC1)C2` was 22.4%; that for `CN1CCN(Cc2cnc3n2CCN(Cc2cccnc2)CC3)CC1` was -1.36%. The value for `O=S(=O)(NCc1ccc(S(=O)(=O)N2CCCC2)s1)c1cc(Cl)cc(Cl)c1` was 40.6%; that for `CC(C)c1nn(C)c(N2CCOCC2)c1CNCc1nncn1C` was -18.9%. `CC(C(=O)Nc1ccc(N2CCCC2)nc1)n1cncn1` (stereo not given): the INHIBITION stood at 56.1%.

In the case of `O=C(NCc1cn2c(n1)CN(Cc1nccs1)CC2)C1CCC1`, the INHIBITION came to 11.4%.

Consider `c1cc(CNCc2ccnc(N3CCCC3)c2)c2c(c1)OCO2`, for which the INHIBITION is on record as -17.2%. The value for `N[C@H]1CN(S(=O)(=O)c2cccnc2)C[C@@H]1C1CC1` was 1.98%; that for `c1ccc(NCc2cn3c(n2)CN(Cc2cccnc2)CC3)nc1` was 38.7%; that for `O=C(Cn1c(=O)n(Cc2ccco2)c2ncccc21)Nc1ccccn1` was 45.5%. The value for `CCn1ccnc1CN1CCCC(CO)(CCCc2ccccc2)C1` (stereo not given) was 3.68%; that for `COC(=O)c1ccc(S(=O)(=O)NCC(O)c2sccc2C)cc1` (stereo not given) was -11.8%; that for `Cc1noc([C@H]2C[C@H]3CN(C(=O)C4CCOCC4)CC[C@@H]3O2)n1` was 59%. Regarding `COCC(=O)N1CCN(C(C)c2ncc(-c3ccccc3)o2)CC1` (stereo not given), the INHIBITION is 40.2%.

As to `CCC(C)C(=O)N(CC(=O)OC)c1cccc(C)n1` (stereo not given), the INHIBITION was determined as 10.6%. The value for `COCCN1CCN(Cc2c(C)noc2C)Cc2cccnc21` was 36.9%. The value for `COc1ccc(C2Nc3ccccc3C3=NCCCN32)cc1OC` (stereo not given) was 54%; that for `Cn1cnnc1-c1ccnc(NCc2ccc3c(c2)OCCO3)c1` was 42.3%. As to `CCc1cc(-c2cc[nH]n2)nc(N2CCOCC2)n1`, the INHIBITION stood at 17.5%. The value for `CC(C)N1CCN(C(=O)c2ccccc2NCc2cccnc2)CC1` was -9.31%; that for `CN1CCCC1CNC(=O)CCCOc1cccc(Br)c1` (stereo not given) was 9.383%. Turning to `CC(C)NC(=O)N1CCC2(CC1)Cc1ccccc1CNC2=O`, the INHIBITION was 29.5%. The value for `Cc1nc(CN2CCc3ncnc(C4CC4)c3CC2)cs1` was 15.9%; that for `CCNC(=O)CCN1CCC(c2cc(N3CCOCC3)nc(C)n2)CC1` was 38.5%. The value for `CC(c1cccnc1)N(C)Cc1csc(-c2ccccn2)n1` (stereo not given) was -45.8%; that for `CCn1nc2c(cc1=O)CN(CC(=O)Nc1nc(C)c(C)s1)CC2` was -0.188%. On to `CCc1ccc(C(=O)O)cc1S(=O)(=O)N(C)c1cccc(C)c1`, for which the INHIBITION amounted to 59.1%. The value for `Cc1noc2ncc(C(=O)N3CCCC3c3ccsc3)cc12` (stereo not given) was -7.35%; that for `CN1CCO[C@@H]2CN(C(=O)NCc3cccc(F)c3)CC[C@@H]2C1` was 17.7%; that for `COc1ccccc1OC1CN(Cc2ccc(C(=O)O)cc2)C1` was 14.3%. The value for `O=C(C1CCOC1)N1CCC2(CCN(Cc3nccs3)CC2)CC1` (stereo not given) was 52%; that for `CC(C)Sc1ncccc1C(=O)NCc1ccc(O)cc1` was 60.7%; that for `Cc1cc(C(=O)N2CC(O)CO2)c2ccc(C)c(C)c2n1` (stereo not given) was 15%. Regarding `Cn1cc(-c2nc(CN3CCOC(Cn4cncn4)C3)cs2)cn1` (stereo not given), the INHIBITION is 26.5%.

As to `O=C(C1CCOC1)N1CCN(CCn2cccn2)c2ncccc2C1` (stereo not given), the INHIBITION is 11.3%. Regarding `CC(C)n1cc(C(=O)NCC(CO)Cc2cccs2)cn1` (stereo not given), the INHIBITION is given as 5.78%. The value for `Cc1ccc(CN2CCCC3(CCN(Cc4ccc(C)o4)C3)C2)o1` (stereo not given) was 74.7%; that for `O=C(c1cccc(F)c1)N1CCOC(c2nc(-c3ncccn3)no2)C1` (stereo not given) was 13.1%. On to `CC(=O)N1CCN(C(=O)C2CCN(c3cccnn3)C2)CC1` (stereo not given), for which the INHIBITION came out at -8.12%.

In the case of `OCCOCc1n[nH]c2c1CN(Cc1ccccn1)C2`, the INHIBITION came out at 35.8%.

For the compound `Cc1nn(C)c2cnn(Cc3ccc(C(=O)NCC4CCCO4)o3)c12` (stereo not given), the INHIBITION was determined as 17.6%.

Regarding `CCCS(=O)(=O)N1CC[C@H]2OCC[C@@]2(c2nnc(C)o2)C1`, the INHIBITION was 55.5%. The value for `CCOCC(=O)N1CCCn2c(CN3CCCCC3)nnc2C1` was -1.15%; that for `Cc1sc2c(C3CCCNC3)nc(Nc3cccc(F)c3)n2c1C` (stereo not given) was 36.5%; that for `O=C1CN(C(=O)c2cccc(C(F)(F)F)c2)CC(O)CN1CC1CC1` (stereo not given) was 25.3%.

As for `O=C(c1cc(F)cc2[nH]cnc12)N1CCCCC1Cn1cccn1` (stereo not given), the INHIBITION stood at 77.4%. As to `COc1cccc(CNC2CCSC2)c1OC` (stereo not given), the INHIBITION is -7.85%. Turning to `CCCN(Cc1nc(-c2ccc(F)c(OC)c2)oc1C)CC1CCCO1` (stereo not given), the INHIBITION came out at -12.1%. The value for `COc1cccc(-c2noc(CN3CCOCC3C)n2)c1` (stereo not given) was -7.35%.

On to `CCc1ccc(-c2cn3c(C(=O)N[C@H](C(N)=O)[C@@H](C)O)csc3n2)cc1`, for which the INHIBITION amounted to -171%. Turning to `CCOC1CCN(C(=O)NCc2ccc(CN3CCOCC3)cc2)CC1`, the INHIBITION was found to be 61.8%. With `COCCCNC(=O)CN(C)C(C)c1nc(C(C)C)no1` (stereo not given), the INHIBITION was found to be 59.3%.

In the case of `NC(=O)c1nc(CC(=O)Nc2cccc(C(F)(F)F)c2)no1`, the INHIBITION amounted to -14.8%. The value for `c1cnnc(N[C@@H]2CC[C@@H]3CN(Cc4c[nH]c5ccccc45)C[C@@H]32)c1` was 31.6%. The value for `CN(C)CCO[C@H]1CN(Cc2ccco2)[C@@H]2COC[C@H]12` was 30.3%. The value for `CC(C)Oc1ccc(NCc2ccc([S+](C)[O-])cc2)c(F)c1` (stereo not given) was 93.1%; that for `CNC(=O)C1CCC(NC(=O)c2cc(C3CC3)n(C(C)(C)C)n2)CC1` (stereo not given) was 15.4%. As to `Cc1ccc(C(=O)N2CCN(CC(C)O)CC2)cc1S(C)(=O)=O` (stereo not given), the INHIBITION was found to be -19.6%.

As to `CCOCC1CN(Cc2ccc(OC)cc2)Cc2nn(CC3CC3)cc21` (stereo not given), the INHIBITION is 33%.

In the case of `COc1ccc(NC(=O)c2cnc(N(C)C3CCCCC3)nc2N)cc1`, the INHIBITION is on record as 35.7%.

In the case of `COc1c(CNCc2ccc(C(=O)NC3CC3)cc2)c(C)nn1C`, the INHIBITION is listed as 13.5%.

Consider `O=C(C1CCCCC1)N1CCC2(COc3ncccc3S(=O)(=O)N2)C1` (stereo not given), for which the INHIBITION is recorded as 50.7%. For `O=C(Cn1cc(-n2cccc2)cn1)NCC1CCC1`, the INHIBITION came to 55.6%.

Take `Cc1cnn(CCC(=O)N2CCCC(c3cc(C)[nH]n3)C2)c1` (stereo not given): the INHIBITION amounted to 45.7%. The value for `Cc1noc(C)c1CN1CCCC2(C1)CN(Cc1nccn1C)CCO2` (stereo not given) was 10%. The value for `COc1cccc(CCNS(=O)(=O)c2ccc(NC(C)=O)cc2)c1` was 22.9%. The value for `COC(=O)CCC(=O)N1CCC2(CN(Cc3ccc(Cl)cc3)C2)C1` was -26.1%; that for `CC(CC(=O)O)CC(=O)Nc1sc2c(c1C(N)=O)CCc1ccccc1-2` (stereo not given) was 27.5%. For `COc1ccc(CN2CCC3(CC(=O)N(c4cncnc4)C3)C2)cc1` (stereo not given), the INHIBITION came to 42.6%. The value for `CC(C)C(C)N(C)C(=O)COc1ccccc1C#N` (stereo not given) was 16.8%; that for `CN(C)C(=O)C1CCN(C2CCN(CC3CC3)CC2)CC1` was 37.5%.
